Inconclusive results are not listed. Calls of active or inactive are those of the source. Unless noted, the call rests on the fitted dose curve; in most records, active means well fitted curve in the direction sought with a large enough effect in the repeat runs; inconclusive means weak or mixed curves; inactive means no such curve, though single readings can be large; an effect the other way counts as inactive or inconclusive.
Assays:
[1] = qHTS assay to identify small molecule agonists of the peroxisome proliferator-activated receptor delta (PPARd) signaling pathway - cell viability counter screen (AID 743211); further: on the % scale 0 is the no-effect control and ±100 the full control effect; nearly all actives have a fitted effect of over 55% in size
Procedure, shortened: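 Viability of GeneBLAzer PPARd UAS-bla HEK293H cells was assessed after 17 h compound incubation at 37C, using CellTiter-Glo reagent added after the reporter read and luminescence recorded 30 min later.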

[2] = target: Peroxisome proliferator-activated receptor delta (Homo sapiens) (UniProt Q03181); assay: qHTS assay to identify small molecule agonists of the peroxisome proliferator-activated receptor delta (PPARd) signaling pathway (AID 743212; calls by dose curve; further: on the % scale 0 is the no-effect control and ±100 the full control effect)
Peroxisome proliferator-activated receptor delta (Homo sapiens), sequence (Q03181 whole entry, looked up): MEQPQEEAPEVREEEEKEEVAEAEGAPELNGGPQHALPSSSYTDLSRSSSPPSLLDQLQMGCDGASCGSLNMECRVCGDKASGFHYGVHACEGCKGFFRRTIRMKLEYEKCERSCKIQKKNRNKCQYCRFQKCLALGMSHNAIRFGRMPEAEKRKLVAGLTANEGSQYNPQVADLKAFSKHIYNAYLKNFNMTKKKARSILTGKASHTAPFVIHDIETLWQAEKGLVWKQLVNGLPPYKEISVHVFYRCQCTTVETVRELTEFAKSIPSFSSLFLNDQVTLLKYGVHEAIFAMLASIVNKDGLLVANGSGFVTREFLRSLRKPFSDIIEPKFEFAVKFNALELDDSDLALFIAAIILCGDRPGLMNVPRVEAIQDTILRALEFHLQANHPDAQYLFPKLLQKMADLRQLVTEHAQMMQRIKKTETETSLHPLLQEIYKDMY
Procedure, shortened: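 Read-out: beta-lactamase FRET fluorescence after 2 h room-temperature incubation with LiveBLAzer B/G substrate. Cells were HEK293H carrying a UAS-bla reporter for PPARd, treated at 37 C with DMSO-dissolved compounds.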

[3] = qHTS assay to identify small molecule antagonists of the peroxisome proliferator-activated receptor delta (PPARd) signaling pathway - cell viability counter screen (AID 743213); further: on the % scale 0 is the no-effect control and ±100 the full control effect; nearly all actives have a fitted effect of over 50% in size
Procedure, shortened: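 Same-well viability: cells pre-incubated 5 h, dosed with compound plus 300 nM L165041, kept 17 h at 37 C, FRET substrate 2 h RT, then CellTiter-Glo 30 min RT and luminescence.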

[4] = target: Peroxisome proliferator-activated receptor delta (Homo sapiens) (UniProt Q03181); assay: qHTS assay to identify small molecule antagonists of the peroxisome proliferator-activated receptor delta (PPARd) signaling pathway (AID 743215; active means well fitted inhibition curve with a large enough effect in the signal ratio in the repeat runs, not every such curve was filed as active; the % refers to the signal ratio;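 further: cells stimulated with agonist L165041 at 300 nM final during compound exposure; series mostly up to about 62 µM; on the % scale 0 is the no-effect control and ±100 the full control effect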)
Procedure, shortened: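 Agonist L165041 (300 nM final) added with compound to PPARd-bla HEK293H UAS-bla reporter cells; 17 h incubation at 37 C. Read-out: LiveBLAzer FRET substrate, 2 h at room temperature, fluorescence intensity.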

[5] = target: Bile acid receptor (Homo sapiens) (UniProt Q96RI1); assay: qHTS assay to identify small molecule antagonists of the farnesoid-X-receptor (FXR) signaling pathway (AID 743217; active means well fitted inhibition curve with a large enough effect in the signal ratio in the repeat runs, not every such curve was filed as active; the % refers to the signal ratio; further: on the % scale 0 is the no-effect control and ±100 the full control effect)
Bile acid receptor (Homo sapiens), sequence (Q96RI1 whole entry, looked up): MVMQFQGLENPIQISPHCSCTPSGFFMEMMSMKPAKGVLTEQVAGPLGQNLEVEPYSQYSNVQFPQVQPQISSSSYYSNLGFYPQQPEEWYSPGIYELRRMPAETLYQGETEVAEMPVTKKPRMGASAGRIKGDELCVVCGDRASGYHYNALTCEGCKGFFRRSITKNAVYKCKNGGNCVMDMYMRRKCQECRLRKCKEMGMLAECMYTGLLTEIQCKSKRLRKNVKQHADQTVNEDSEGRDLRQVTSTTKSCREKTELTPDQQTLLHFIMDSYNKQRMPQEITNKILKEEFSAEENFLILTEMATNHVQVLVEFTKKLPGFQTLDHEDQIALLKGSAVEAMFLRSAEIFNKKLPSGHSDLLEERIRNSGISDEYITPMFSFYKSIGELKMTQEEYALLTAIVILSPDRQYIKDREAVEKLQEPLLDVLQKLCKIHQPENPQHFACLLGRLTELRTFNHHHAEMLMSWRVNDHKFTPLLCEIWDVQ
Procedure, shortened: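 Antagonist mode: chenodeoxycholic acid at 50 uM final stimulates a UAS-driven beta-lactamase reporter in HEK 293T FXR-bla cells during 16 h, 37C compound exposure. Read-out is FRET substrate fluorescence after 2 h at room temperature.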

[6] = qHTS assay to identify small molecule agonists of the farnesoid-X-receptor (FXR) signaling pathway - cell viability counter screen (AID 743218); further: on the % scale 0 is the no-effect control and ±100 the full control effect; nearly all actives have a fitted effect of over 45% in size
Procedure, shortened: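 Viability counter screen in the same wells: CellTiter-Glo luminescence, 30 min room-temperature incubation, measured after the beta-lactamase read. Cells were GeneBLAzer FXR-UAS-bla HEK 293T, compound-treated 16 h at 37C.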

[7] = target: Bile acid receptor (Homo sapiens) (UniProt Q96RI1); assay: qHTS assay to identify small molecule agonists of the farnesoid-X-receptor (FXR) signaling pathway (AID 743220; active means well fitted activation curve with a large enough effect in the signal ratio in the repeat runs, not every such curve was filed as active; the % refers to the signal ratio; further: on the % scale 0 is the no-effect control and ±100 the full control effect)
Procedure, shortened: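 FXR-UAS-bla HEK 293T cells carrying a UAS-driven beta-lactamase reporter were plated for 5 h at 37C/5% CO2, then exposed to DMSO-dissolved Tox21 10K compounds for 16 h at 37C. A LiveBLAzer B/G FRET substrate was loaded for 2 h at room temperature before fluorescence reading.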

[8] = qHTS assay to identify small molecule antagonists of the farnesoid-X-receptor (FXR) signaling pathway - cell viability counter screen (AID 743221; active means well fitted cell-killing curve with a large enough effect in the repeat runs, not every such curve was filed as active; further: on the % scale 0 is the no-effect control and ±100 the full control effect; nearly all actives have a fitted effect of over 50% in size)
Procedure, shortened: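 Quantitative HTS of the Tox21 10K library run in parallel with the beta-lactamase reporter read. HEK 293T cells carrying a UAS-driven bla reporter got compound and 50 uM CDCA (final) for 16 h; ATP-based luminescence followed.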

[9] = target: Vitamin D3 receptor (Homo sapiens) (UniProt P11473); assay: qHTS assay to identify small molecule agonists of the vitamin D receptor (VDR) signaling pathway (AID 743222; calls by dose curve; further: on the % scale 0 is the no-effect control and ±100 the full control effect)
Vitamin D3 receptor (Homo sapiens), sequence (P11473 whole entry, looked up): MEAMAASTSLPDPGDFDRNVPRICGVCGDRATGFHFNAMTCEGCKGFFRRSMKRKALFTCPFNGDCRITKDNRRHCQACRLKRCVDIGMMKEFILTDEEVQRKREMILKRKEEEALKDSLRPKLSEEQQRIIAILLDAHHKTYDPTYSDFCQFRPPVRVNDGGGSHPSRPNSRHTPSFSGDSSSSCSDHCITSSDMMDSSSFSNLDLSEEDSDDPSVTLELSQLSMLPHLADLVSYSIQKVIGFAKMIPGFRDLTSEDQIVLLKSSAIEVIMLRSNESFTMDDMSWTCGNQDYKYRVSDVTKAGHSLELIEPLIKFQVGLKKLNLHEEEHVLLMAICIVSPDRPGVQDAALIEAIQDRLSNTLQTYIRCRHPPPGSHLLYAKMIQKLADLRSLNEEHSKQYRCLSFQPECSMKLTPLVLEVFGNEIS
Procedure, shortened: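 Agonist mode, beta-lactamase reporter: fluorescence from LiveBLAzer B/G FRET substrate (2 h, room temperature) read after 16 h compound treatment at 37 C of VDR-bla cells, which were pre-incubated 4 h after seeding.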

[10] = qHTS assay to identify small molecule agonists of the vitamin D receptor (VDR) signaling pathway - cell viability counter screen (AID 743224); further: series mostly up to about 63 µM; on the % scale 0 is the no-effect control and ±100 the full control effect; nearly all actives have a fitted effect of over 50% in size
Procedure, shortened: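 Counter screen run in the same wells as the VDR-bla reporter assay: CellTiter-Glo luminescence, 30 min at room temperature, after 16 h compound treatment at 37C of cells pre-plated for 4 h.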

[11] = qHTS assay to identify small molecule antagonists of the vitamin D receptor (VDR) signaling pathway - cell viability counter screen (AID 743225); further: on the % scale 0 is the no-effect control and ±100 the full control effect; nearly all actives have a fitted effect of over 50% in size
Procedure, shortened: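 Cells (VDR-UAS-bla HEK 293T) are plated, rested 4 h at 37C, dosed with compound and 3 nM final 1-alpha,25-dihydroxy vitamin D3, and incubated 16 h. Viability is taken from CellTiter-Glo luminescence in the reporter wells.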

[12] = qHTS assay to identify small molecule agonists of the NFkB signaling pathway - cell viability counter screen (AID 1159515; calls by dose curve; further: series mostly up to about 61 µM; on the % scale 0 is the no-effect control and ±100 the full control effect; nearly all actives have a fitted effect of over 55% in size)
Procedure, shortened: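 Read by CellTiter-Glo luminescence (30 min, room temperature) in the wells also used for the beta-lactamase FRET read. ME-180 NFkB-bla cells at 2,000 per well were plated overnight, then exposed to compound for 5 hr at 37 C.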

[13] = qHTS assay to identify small molecule agonists of the endoplasmic reticulum stress response signaling pathway (AID 1159516; active means well fitted activation curve with a large enough effect in the signal ratio in the repeat runs, not every such curve was filed as active; the % refers to the signal ratio; further: on the % scale 0 is the no-effect control and ±100 the full control effect)
Procedure, shortened: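 Ratiometric FRET readout (405 nm excitation; 460 and 530 nm emission) of a beta-lactamase gene driven by the ER stress response element, after 2 hr substrate loading. HeLa ESRE-bla cells were seeded overnight and treated with compounds for only 5 hr at 37 C.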

[14] = qHTS assay to identify small molecule agonists of the endoplasmic reticulum stress response signaling pathway - cell viability counter screen (AID 1159517; calls by dose curve)
Procedure, shortened: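 Steps: seed 1,500 ESRE-bla HeLa cells per well; incubate overnight at 37 C, 5% CO2; add compounds in DMSO for 5 hr; run FRET substrate 2 hr RT; add CellTiter-Glo, wait 30 min, read luminescence.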

[15] = qHTS assay to identify small molecule antagonists of the retinoid-related orphan receptor gamma (ROR-gamma) signaling pathway - cell viability counter screen (AID 1159520)
Procedure, shortened: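 Tet-on ROR gamma CHO cells were given compounds for 2 hr, then doxycycline hyclate at 1 uM final, and incubated 16 hr at 37 C. Viability was measured as ATP content by CellTiter-Glo luminescence.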

[16] = target: Nuclear receptor ROR-gamma (Homo sapiens) (UniProt P51449); assay: qHTS assay to identify small molecule antagonists of the retinoid-related orphan receptor gamma (ROR-gamma) signaling pathway (AID 1159521)
Procedure, shortened: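 RORγ antagonism is scored from reduced reporter luminescence in Tet-on CHO cells. Induction used 1 uM final doxycycline hyclate for 16 h at 37 C, following a 2 h compound exposure.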

[17] = qHTS assay to identify small molecule agonists of the AP-1 signaling pathway - cell viability counter screen (AID 1159525; calls by dose curve; further: nearly all actives have a fitted effect of over 55% in size)
Procedure, shortened: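 Same-well cytotoxicity counter screen of the Tox21 10K library in ME-180 cells. The readout is ATP-dependent luminescence after 5 h compound treatment. Data are normalised to DMSO and tetra n-octyl ammonium bromide controls.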

[18] = qHTS assay to identify small molecule agonists of the AP-1 signaling pathway (AID 1159526; calls by dose curve; further: on the % scale 0 is the no-effect control and ±100 the full control effect)
[19] = qHTS assay to identify small molecule agonists of the NFkB signaling pathway (AID 1159509; active means well fitted curve in the direction sought with a large enough effect in the signal ratio in the repeat runs, not every such curve was filed as active; the % refers to the signal ratio)
Procedure, shortened: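 Readout: FRET fluorescence, 405 nm excitation, 460/530 nm emission; beta-lactamase expression disrupts FRET. Cells: ME-180 stably carrying NF-kB-driven bla reporter. Compound exposure 5 hr, 37 C, 5% CO2.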

[20] = target: Vitamin D3 receptor (Homo sapiens) (UniProt P11473); assay: qHTS assay to identify small molecule antagonists of the vitamin D receptor (VDR) signaling pathway (AID 743223; active means well fitted inhibition curve with a large enough effect in the signal ratio in the repeat runs, not every such curve was filed as active; the % refers to the signal ratio; further: on the % scale 0 is the no-effect control and ±100 the full control effect)
Procedure, shortened: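 Fluorescence from LiveBLAzer B/G FRET substrate, read after 2 h at room temperature, reflects beta-lactamase reporter activity in VDR-bla cells treated 16 h at 37C with compounds and agonist 1alpha,25-dihydroxyvitamin D3 (3 nM final).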

CCCCCCCC/C=C\CCCCCCCC(=O)OCCCC
inactive: outcome [1] | outcome [2] | outcome [3] | outcome [4] | Potency [5] | Potency [6] | Potency [7] | outcome [8] | outcome [9] | Potency [10] | outcome [11] | outcome [12] | outcome [13] | Potency [14] | activity, negative = cytotoxicity [15] -6.58% [at 19 µM] | activity change, negative = inhibition [16] 12% [at 19 µM] | viability change, negative = cytotoxic [17] -3.05% [at 15.8 µM] | activation [18] -1.59% [at 15.8 µM]

CCN(CC)CC(=O)Nc1c(C)cccc1C
inactive: outcome [1] | outcome [3] | Potency [6] | Potency [7] | outcome [8] | Potency [10] | outcome [11] | outcome [19] | outcome [13] | Potency [14] | outcome [15] | outcome [17] | outcome [18]

Cc1cc(NC(=O)C2=C(O)c3ccccc3S(=O)(=O)N2C)no1
inactive: outcome [1] | outcome [2] | outcome [4] | outcome [8] | outcome [9] | Potency [10] | outcome [19] | outcome [13] | Potency [14] | outcome [15] | outcome [16] | outcome [17] | outcome [18]

CC(C)C(=O)OCc1cccc(OC(=O)[C@@H]2N3C(=O)[C@@H](NC(=O)Cc4ccccc4)[C@H]3SC2(C)C)c1
inactive: outcome [1] | outcome [2] | outcome [3] | outcome [4] | Potency [6] | outcome [8] | outcome [9] | outcome [20] | Potency [10] | outcome [11] | outcome [19] | outcome [13] | Potency [14] | outcome [15] | outcome [16] | outcome [17] | outcome [18]

CC(=O)c1ccc2c(c1)Cc1ccccc1-2
inactive: outcome [1] | outcome [2] | outcome [3] | outcome [4] | Potency [6] | Potency [7] | outcome [8] | outcome [9] | Potency [10] | outcome [11] | outcome [19] | outcome [13] | Potency [14] | outcome [15] | outcome [16] | outcome [17] | outcome [18]

CCCCCCCCCCl
inactive: outcome [1] | outcome [3] | Potency [6] | Potency [7] | outcome [8] | outcome [9] | outcome [20] | Potency [10] | outcome [11] | outcome [19] | outcome [13] | Potency [14] | outcome [15] | outcome [16] | outcome [17] | outcome [18]

CC(C)NCC(O)COc1cccc2[nH]ccc12 (stereo not drawn)
inactive: outcome [1] | outcome [2] | outcome [3] | Potency [6] | outcome [8] | outcome [20] | Potency [10] | outcome [11] | outcome [19] | outcome [13] | Potency [14] | outcome [15] | outcome [16] | outcome [18]
